# Screening results deposited in PubChem BioAssay by Sanford-Burnham Center for Chemical Genomics.
# CYP2C9 act: human CYP2C9 activators, primary screen, biochemical, luminescence; Cytochrome P450 2C9 (Homo sapiens), P11712; recombinant CYP2C9, luciferin-H conversion; stronger effect = higher value; factor 1 = untreated enzyme, 0 = blocked; 96,000 tested, 1.4% active; activation factor at 5 µM;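 active = activation factor of 2 or more for CYP2C9 at a 5 µM dose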;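 also: 0 = sulfaphenazole-blocked wells and 1 = vehicle-only wells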
# CYP2C19 inh: blockers of cytochrome P450 2C19 activity – biochemical, luminescence, ADME assay, primary screen | P33261 | CYP2C19 Supersomes, luciferin-H EGE luminescence, 30 min | inhibition, % at 5 µM | 96,000 tested, 21% active | AID 778, 2007;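 active = CYP2C19 inhibition above a set limit at 5 µM in the primary screen, cut at about 50% in these data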;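 also: plate controls were negative control wells for no effect and 2.5 mM tranylcypromine positive control for full effect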
# Target sequence (P33261 whole entry, looked up): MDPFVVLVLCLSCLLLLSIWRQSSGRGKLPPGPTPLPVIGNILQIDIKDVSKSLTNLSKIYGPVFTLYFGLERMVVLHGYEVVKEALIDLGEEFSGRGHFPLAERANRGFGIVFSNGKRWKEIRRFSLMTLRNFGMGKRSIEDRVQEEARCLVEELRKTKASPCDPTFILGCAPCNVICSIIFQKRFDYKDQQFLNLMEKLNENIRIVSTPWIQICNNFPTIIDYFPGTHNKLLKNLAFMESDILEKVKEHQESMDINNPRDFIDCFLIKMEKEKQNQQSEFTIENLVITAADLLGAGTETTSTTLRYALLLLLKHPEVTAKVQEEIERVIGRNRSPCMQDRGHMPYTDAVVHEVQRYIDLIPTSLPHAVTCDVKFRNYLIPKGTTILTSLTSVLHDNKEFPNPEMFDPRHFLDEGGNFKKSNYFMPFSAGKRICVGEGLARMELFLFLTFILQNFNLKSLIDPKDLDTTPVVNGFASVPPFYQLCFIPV
# CYP2C9 inh: blockers of cytochrome P450 2C9 activity – biochemical, luminescence, ADME assay, primary screen; inhibition, % at 5 µM; CYP2C9 Supersomes, luciferin-H conversion; 96,000 tested, 20% active; P11712;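 active = blocking of liver enzyme CYP2C9 beyond about 50% at 5 µM, limit read from the data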
# CYP2C19 act: human CYP2C19 activators, primary screen, biochemical, luminescence. Cytochrome P450 2C19 (Homo sapiens), P33261. recombinant CYP2C19, luciferin-H EGE luminescence; stronger effect = higher value; 0 = fully inhibited enzyme, 1 = untreated enzyme. activation factor at 5 µM. 96,000 tested, under 10 active. AID 1025, 2008;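 active = activation factor of at least 2 at 5 µM in the primary screen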;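 also: 0 = wells with 2.5 mM tranylcypromine and 1 = vehicle-only wells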
# PLAP act: PLAP enzyme activators, biochemical, luminescence, HTS | Alkaline phosphatase, placental type (Homo sapiens), P05187 | purified PLAP enzyme, luminescent substrate read-out; stronger effect = higher value | activation fold at 20 µM | 96,000 tested, 1.2% active | AID 696, 2007; in the data active = activation fold above about 2
# The depositor's hits bear a star; . = no result given. Hits are enriched below; roughly 31% of the tested compounds scored in any of these assays.
SMILES,CYP2C9 act,CYP2C19 inh,CYP2C9 inh,CYP2C19 act,PLAP act
CC(C)(CNC(=O)c1cc2ccccc2o1)N1CCOCC1,0.9,10,14,0.9,1
CCc1nc2ccccc2c(C(=O)OC2CCOC2=O)c1C (stereo not drawn),1.1,52*,-5,0.5,1.4
Cc1cnc(C(=O)OCC(=O)c2csc(N3CCCCC3)n2)cn1,0.8,1,20,1,1.2
COc1ccc(CCNC(=O)c2cc(-c3ccc(C)cc3O)n[nH]2)cc1OC,0.9,4,13,1,2*
COC(=O)c1sc2ccccc2c1-n1cccc1C(=O)C(=O)Nc1ccc(C)cc1,0,38,100*,0.6,1.2
O=C(CSc1nnc(COc2ccccc2)n1Cc1ccco1)NCc1ccco1,0.2,58*,78*,0.4,1.6
CCCCn1c(NCCC)nc2c1c(=O)[nH]c(=O)n2C,0.9,0,6,1,0.9
CC(=O)NC(=O)c1nnn(Cc2ccccc2)c1NC(C)=O,0.9,-6,6,1.1,1.1
c1nc(N2CCC3(CC2)OCCO3)c2c3c(sc2n1)CCCC3,0.4,85*,63*,0.1,1.3
Cc1ccc(Cl)cc1NC(=O)COC(=O)C1CCCC1,0.7,96*,30,0,0.9
COC(=O)c1c(NC(=O)c2nc3ccccc3s2)sc2c1CCN(C(C)=O)C2,0.6,14,39,0.9,2.1*
Cc1nnc(Oc2ccccc2F)c2ccccc12,1.2,23,-22,0.8,1.2
Cc1cc(C(c2ccc(C)o2)c2ccc(C)o2)c(O)c([N+](=O)[O-])c1,0,65*,95*,0.4,1
Cc1cc(C(=O)OCC(=O)NCCc2ccccc2)c(C)o1,0.1,76*,88*,0.2,1
CCOC(=O)COc1c(C=O)cc(Br)cc1OC,2*,56*,-98,0.4,1
O=C(CC1Sc2ccccc2NC1=O)Nc1cccc(C(=O)O)c1 (stereo not drawn),0.8,-10,16,1.1,1.1
CCOC(=O)c1sc(NC(C)=O)c(C(=O)OCC)c1C,0.8,27,24,0.7,1.1
Cc1cc(-c2nnc3n2N=C(C(C)(C)C)CS3)n[nH]1,1,9,0,0.9,1.2
CC(=O)c1c(C)[nH]c(C(=O)NCc2ccccc2)c1C,0.7,25,31,0.8,0.9
CC(C)(C)OC(=O)N1CCC[C@H]1c1nnc(SCc2c(F)cccc2Cl)o1,0.2,45,76*,0.6,1.6
Cc1nc(SCC(=O)N2CCC(C(N)=O)CC2)n[nH]1,1,13,-1,0.9,0.9
Cc1ccccc1C(=O)N1CCN(c2ccc([N+](=O)[O-])c(NCc3ccco3)c2)CC1,0.7,21,34,0.8,1
COc1ccc(CNC2CC(=O)N(C)C2=O)cc1 (stereo not drawn),0.9,20,6,0.8,1.1
COc1ccc(OC(C)C(=O)N2CCc3ccccc3C2)cc1 (stereo not drawn),0.8,52*,23,0.5,0.9
Cc1[nH]n(-c2ccccc2)c(=O)c1N=Nc1nccs1,0.4,7,58*,0.9,0.7
SMILES,CYP2C9 act,CYP2C19 inh,CYP2C9 inh,CYP2C19 act,PLAP act
CN(C)c1ccc(-c2nn3c(C4CCCCC4)nnc3s2)cc1,0.5,52*,55*,0.5,1.7
CCOc1ccc(NS(=O)(=O)N(C)C)cc1,0.8,26,16,0.7,1.2
CCOC(=O)C1CCCN(C(=O)/C=C/c2cccc([N+](=O)[O-])c2)C1 (stereo not drawn),1,11,-2,0.9,1.1
COc1ccccc1-c1cc(C(F)(F)F)nc(NCc2ccco2)n1,1,8,-2,0.9,1.1
Cc1nc(N2N=C3/C(=C/c4ccc(F)cc4)CCCC3C2c2ccc(F)cc2)sc1C(=O)N(C)C (stereo not drawn),0.7,34,30,0.7,2*
COc1ccc(OC)c(NC(=O)C23CC4CC(C2)CC(n2cnc(Br)n2)(C4)C3)c1,2.6*,72*,-159,0.3,1.6
CCOC(=O)c1sc(NC(=O)CSc2nc3c(c(-c4ccc(OC)cc4)c2C#N)CCCC3)c(C#N)c1C,0.4,30,64*,0.7,1
COc1ccc(-c2ccc(C#N)c(OC(=O)c3c(Cl)cccc3Cl)n2)cc1,0.8,-10,23,1.1,0.8
O=C(NCCc1cn2ccccc2n1)C1CCCCC1,0.9,27,14,0.7,1
O=C(c1ccc(Br)cc1)c1cc([N+](=O)[O-])ccc1N1CCCCC1,0.4,65*,61*,0.4,1
COc1cccc(C2=CC(c3ccc(N(C)C)cc3)n3nnnc3N2)c1 (stereo not drawn),1.1,-11,-9,1.1,0.8
COc1ccc(-n2c(Cc3cccn3C)nnc2SCC(=O)NCc2ccco2)cc1,0.7,-12,25,1.1,1.3
NC(=O)Cn1c(=O)n(Cc2ccco2)c(=O)c2c3c(sc21)CCCCC3,0.8,21,18,0.8,1
CC1CC(C)CN(C(=O)Cn2c(=O)n(CCCCC(=O)NCc3ccco3)c(=O)c3ccccc32)C1 (stereo not drawn),0.2,29,79*,0.7,1.2
COc1ccc(S(=O)(=O)N(Cc2ccc(OC)c(OC)c2)Cc2ccco2)cc1,0.5,59*,46,0.4,1.5
CC(C)(C)n1nc2c(c1NC(=O)Cc1ccc(F)cc1)CSC2,0.3,64*,68*,0.4,1.5
CCc1ccc(C2CC(=O)NC(SCC(=O)OC(C)C)=C2C#N)cc1 (stereo not drawn),0.1,87*,93*,0.1,1.4
COc1ccc(C2C(C(N)=O)=C(C)Nc3nc(-c4ccccc4)nn32)cc1OC (stereo not drawn),0.9,34,7,0.7,0.9
O=C(c1ccc(Cl)c(Cl)c1)c1cc(-c2ccccn2)c(N2CCOCC2)s1,0.3,30,65*,0.7,1.1
CN1CCN(C2=C(Cl)C(=O)N(c3ccc(Cl)c(Cl)c3)C2=O)CC1,0.6,79*,38,0.2,0.9
Cc1nn(-c2ccccc2)c2c1C(c1cccs1)C(C#N)=C(N)O2 (stereo not drawn),0.2,42,79*,0.6,1.1
O=C(C(NS(=O)(=O)c1cccs1)c1ccccc1)N1CCN(c2ccccc2)CC1 (stereo not drawn),0.7,54*,28,0.5,1.5
CCCC/C(O)=C1\C(=O)CC(C)(C)CC1=Nc1ccccc1OC,0.1,93*,90*,0.1,1.6
CC(C)C(C)NC(=O)CSc1nc2scc(-c3ccco3)c2c(=O)n1-c1ccccc1 (stereo not drawn),0.6,3,37,1,1.6
COc1ccc(C2CC(c3cccc(OC)c3OC)n3nnnc3N2)cc1 (stereo not drawn),0.3,96*,65*,0,0.9
O=C(O)CSc1nnc(C2COc3ccccc3O2)n1-c1ccccc1 (stereo not drawn),0.9,19,15,0.8,1.4
COc1ccc(NC(=O)Nc2ccc(N(C)C)cc2)cc1,0.8,86*,21,0.1,0.9
Cc1ccc(NC(=O)CSc2nccn2Cc2ccccc2)cc1C,2*,34,-96,0.7,0.8
CCc1cccc(C)c1NC(=O)C1CCCO1 (stereo not drawn),1,0,1,1,1
CC(C)(C)c1cc(Br)ccc1OCC(=O)Nc1ncn[nH]1,0.7,54*,34,0.5,1.1
